Screening results (PubChem)
VACV Venus inh: qHTS for Stage-Specific Inhibitors of Vaccinia Orthopoxvirus: Venus Reporter Primary qHTS. Potency, µM (top dose mostly 36.5 µM), usual class: inhibitors. AID 720580, 2013. Vaccinia virus Venus reporter expression, fluorescence. 330,000 tested, 0.46% active; calls by dose curve; tested in A549 cells; note: nearly all actives have a fitted effect of over 30% in size
Marburg entry inh: qHTS for inhibitors of binding or entry into cells for Marburg Virus; Marburg virus pseudotyped entry inhibition, cell reporter; Potency, µM (titrated, usually from 37.8 µM), actives largely listed as inhibitors; 300,000 tested, 1.8% active; calls by dose curve; tested in HEK293 cells
LASV entry inh: qHTS for Inhibitors of binding or entry into cells for Lassa Virus. Lassa virus pseudotype entry inhibition, cell reporter. Potency, µM (highest dose often 37.9 µM), most hits filed as inhibitors. 300,000 tested, 1.2% active; calls by dose curve; tested in HEK293 cells; note: nearly all actives have a fitted effect of over 50% in size
VACV mCherry inh: qHTS for Stage-Specific Inhibitors of Vaccinia Orthopoxvirus: mCherry Reporter Primary qHTS. Potency, µM (top dose mostly 36.5 µM), usual class: inhibitors. 310,000 tested, 0.63% active. Vaccinia virus mCherry reporter infection, fluorescence; calls by dose curve; tested in A549 cells; note: nearly all actives have a fitted effect of over 35% in size
HCV inhibitor: qHTS Assay for Inhibitors of Hepatitis C Virus (HCV); Huh7.5.1 HCVcc-Cre infection, luciferase reporter, 44 h; Potency, µM (titrated, usually from 41.8 µM), most hits filed as inhibitors; 340,000 tested, 3.4% active; active = well fitted inhibition curve with a large enough effect; inconclusive = small, poorly fitted or top-dose-only effect, or another doubt; inactive = no such curve, though single readings can be large or run the other way
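A cell-based infection assay in which seeded cells (1,000 per well) receive test compound after 4 h, are inoculated with HCVcc-Cre at approximately 0.5 moi, and are incubated 44 h before luminescence detection.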
A number is an active result; 0 = inactive; ? = inconclusive; - = no result shown; ! = a repeat was not active; [ ] = remark or other dose. In the library only some 4.6% were active in any assay of this set; here they are far more common.

SMILES	VACV Venus inh	Marburg entry inh	LASV entry inh	VACV mCherry inh	HCV inhibitor
C=CCOC(=O)C(C(C)=O)[C@@H](NC(=O)OC)c1ccc(Cl)cc1 (stereo partly drawn)	-	0	-	-	-
Cc1cccc(N2CCN(C(=O)C3CCN(c4ncnc5c4nc4n5CCCCC4)CC3)CC2)c1C	?	-	?	0	7.1µM
COc1ccc(O[C@H]2C=C[C@@H](c3ccccc3)O[C@@H]2CO/N=C2/[C@H]3CCn4c(=O)n(-c5ccccc5)c(=O)n4[C@H]3[C@H](O)[C@@H]3O[C@H]23)cc1	-	0	-	-	-
CC(=O)Oc1ccc(N(C(C)=O)S(=O)(=O)c2cccs2)c2ccccc12	0	12µM	0	0	-
O=C1N=C(N2CCOCC2)S/C1=C/c1ccc(-c2ccc(F)cc2)o1	0	2.5µM	?	0	?
COc1ccccc1NS(=O)(=O)c1cc(NC(=O)CN2C(=O)NC3(CCCCC3)C2=O)ccc1C	-	-	-	-	13µM
Cc1cc2nc(N3CCCN(Cc4cccn4-c4ncccn4)CC3)nc(C)c2cc1C	0	-	-	0	-
Cc1cccc(N2CCN(C(=O)C3CCN(c4ncnc5c4nc4n5CCCCC4)CC3)CC2C)c1 (stereo not drawn)	?	?	10µM	?	5.6µM
CCOc1ccccc1NC(=S)/C(=C(\[O-])c1ccc2c(c1)OCCO2)[n+]1ccc(CC)cc1	-	7.3µM	0	-	0
Cc1c(Br)c([N+](=O)[O-])nn1CCCC(=O)N1CCN(c2ccccc2)CC1	0	13µM	0	0	0
CCC1CN(CCNC(=O)c2ccc3c(c2)OCO3)Cc2cc(OC)ccc2O1 (stereo not drawn)	0	-	-	0	-
CC(=O)N1c2ccc(S(=O)(=O)N3CCN(c4cc(Cl)ccc4C)CC3)cc2CC1C (stereo not drawn)	0	-	0	0	-
O=C(Nc1cccc(-c2cn3ccccc3n2)c1)c1cccc(Cl)c1	14µM	?	?	?	11µM
Cc1ccccc1Nc1nc(N)c(C(=O)c2ccccc2Cl)s1	?	-	0	?	-
COc1ccc(CC(=O)Nc2ccc(-c3cn4ccccc4n3)cc2)cc1	0	0	?	-	?
Cc1cc2c(c(-c3cnccn3)c1)OC(CNC(=O)c1c(F)cccc1Cl)C2 (stereo not drawn)	0	-	-	0	-
CC(NC(=O)CCn1c(=O)c2cccn2c2ccc(F)cc21)c1ccccc1 (stereo not drawn)	0	-	0	0	-
Cc1ccc(O)cc1Nc1ccnc2cc(-c3ccccn3)ccc12	-	-	25µM	-	-
CC(=O)c1c(C)[nH]c(C(=O)Nc2ccc(C)cn2)c1C	0	2µM	2.1µM	0	0
CC1CCCCN1S(=O)(=O)c1ccc2[nH]c(=O)cc(C(=O)NCCc3ccc(Cl)cc3)c2c1 (stereo not drawn)	0	-	0	0	-
Cc1ccc(CNC(=O)C2CCCN(c3nnc(-n4c(C)ccc4C)s3)C2)cc1 (stereo not drawn)	0	0	?	0	-
CCOC(=O)c1cnc2ccc(OCC)cc2c1N(C)Cc1ccccc1	0	?	0	0	11µM
O=C(c1ccco1)N1CCN(S(=O)(=O)c2ccc(Oc3ccccc3)cc2)CC1	-	?	0	-	14µM
O=C1Nc2ccccc2Oc2cc(Oc3ccc(Cl)cc3)ccc21	0	-	?	0	-
CCC(C)NS(=O)(=O)c1ccc(S(=O)(=O)N2CCCC3(CCCCC3)C2)cc1 (stereo not drawn)	-	?	?	-	10µM
SMILES	VACV Venus inh	Marburg entry inh	LASV entry inh	VACV mCherry inh	HCV inhibitor
COc1c(C(CC(C)C)OC(C)=O)ccc2c1C(=O)OCc1cc(C)cc(O)c1O2 (stereo not drawn)	0	-	-	0	2.5µM
Fc1ccc(C(c2ccc(F)cc2)N2CCN(C/C=C/c3ccccc3)CC2)cc1	?	7.1µM	13µM	0	1.6µM!
NC1CCN(c2cccc(Cl)n2)CC1	-	?	0	-	-
C=CCc1ccccc1OCC(O)CNC1CCCC1 (stereo not drawn)	-	-	-	-	0
O=C(/C=C/c1ccco1)Nc1nc(-c2ccc(F)c(F)c2)cs1	-	-	-	-	10µM
Cc1cc(NC(=O)CN(C)S(=O)(=O)c2ccc3c(c2)CCCC(=O)N3)ccc1Br	0	-	0	?	-
O=C(O)c1cnc(-c2ccccc2)nc1Oc1ccccc1	0	0	0	0	3.5µM
C=CCN1CCc2cccc3c2C1Cc1ccc(O)c(O)c1-3 (stereo not drawn)	0	11µM	-	0	-
Cc1cccc(CC(=O)NCCc2csc(-c3ccc(C(F)(F)F)cc3)n2)c1	0	-	?	0	-
Cc1ccc(-c2[nH]ncc2/C=N/n2c(COc3ccccc3C)nc3ccccc3c2=O)cc1	11µM	11µM	?	?	?
O=C(NCCCN1CCN(c2ccc(F)cc2)CC1)C1CCCN(c2ncnc3c2nc2n3CCCCC2)C1 (stereo not drawn)	0	?	?	0	?
O=C(NC(=S)NCc1ccccc1)c1ccccc1	0	0	?	0	0
COCCNC(=O)Cn1c(=O)n(CCCC(=O)NCc2ccc3c(c2)OCO3)c(=O)c2sccc21	0	?	4.5µM	0	0
CN(C)S(=O)(=O)c1cc(NC(=O)CN2CCN(c3ccccc3O)CC2)ccc1Cl	0	0	0.56µM	0	?
Cc1c(C(=O)N2CC3CCC2C3)sc2ncnc(NCCc3c[nH]c4ccccc34)c12 (stereo not drawn)	0	-	-	?	-
COCCCn1c2nc3ccccc3nc2c2c(=O)n(-c3ccccc3OC)cnc21	0	0	0	-	0
COc1cc(-c2nnc(-c3cc(OC)c(OC)c(OC)c3)o2)cc(OC)c1OC	0	0	0	-	?
COc1ccccc1N1CCN(CCCNC(=O)C2CCCN(c3ncnc4c3nc3n4CCCCC3)C2)CC1 (stereo not drawn)	-	-	-	-	13µM
Cc1ccc(Oc2cc([N+](=O)[O-])cc3c2C(=O)Nc2ccccc2O3)cc1	0	?	?	?	13µM
CC1CCN(S(=O)(=O)c2ccc3c(c2)N(CC(=O)NCc2ccccc2Cl)C(=O)CS3)CC1	0	-	0	0	-
COc1ccc(OC)c(NC(=O)c2[nH]c(C)c(C(C)=O)c2C)c1	0	0	0	0	0
COc1c(C(O)CC(C)C)ccc2c1C(=O)OCc1cc(C)cc(O)c1O2 (stereo not drawn)	0	-	-	0	2.2µM
Cc1nn(-c2ccccc2)c2sc(C(=O)NCCN3CCOCC3)cc12	0	?	0	0	2.2µM
COc1ccc(NC(=O)CN2C(=O)NC3(CCCCCC3)C2=O)cc1Cl	0	?	?	0	25µM
C=C1NN(Cc2ccccc2)C(=O)N1c1ccc(OC)cc1	0	-	-	0	-
SMILES	VACV Venus inh	Marburg entry inh	LASV entry inh	VACV mCherry inh	HCV inhibitor
CCOC(=O)c1ccc(NC(=O)c2cccn(Cc3ccccc3F)c2=O)cc1	0	-	0	0	-
C[C@@H]1CN(Cc2ccc3c(c2)CN(Cc2cccn2-c2ccccn2)CCO3)C[C@H](C)O1	0	-	-	0	-
CCc1ccc2c(CN3CCN(S(=O)(=O)c4cccs4)CC3)cc(=O)oc2c1	?	?	2.5µM	0	?
Cc1ccc(-c2ccc(/C=C3\SC(N4CCOCC4)=NC3=O)o2)cc1	?	?	?	?	13µM
O=[N+]([O-])c1cnc(Sc2ccncn2)s1	-	-	-	-	7.1µM
O=C(CCl)N=c1sccn1Cc1ccc(Cl)cc1Cl	0	?	?	0	0.56µM
CCN(CC(=O)Nc1ccc(NC(C)=O)cc1)C(=O)CSC(c1ccccc1)c1ccccc1	-	-	-	-	10µM
CC1CCN(C(=O)CCN2C(=O)/C(=C/c3cccs3)SC2=S)CC1	0	?	5.6µM	?	?
CCC1CCc2sc(C(=O)OCC(=O)N(CCOC)c3c(N)n(Cc4ccccc4)c(=O)[nH]c3=O)cc2C1 (stereo not drawn)	0	0	0	0	?
CC(C)CCNC(=O)c1cnc2sc(N3CCCCC3)nn2c1=O	0	-	?	0	-
